Twelve molecules from PubChem BioAssay AID2685 (National Center for Advancing Translational Sciences (NCATS), 2010) can be followed below.

Each structure is given as a SMILES string. In all, about 320,000 compounds went through this assay and about 2,100 (0.66%) were called active. Roughly 53% stayed inconclusive and do not appear here. The call rests on the fitted dose curve; in most records, active means well fitted inhibition curve with a large enough effect in the signal ratio, with a control signal flat (not every such curve was filed as active); inconclusive means small, poorly fitted or top-dose-only effect, or effect the other way, or a change in a side signal; inactive means flat fitted curve, though single readings scatter; the % refers to the signal ratio. The sample as a whole holds a higher share of actives than the screen did.
Potency means the concentration at half of the fitted maximal effect.

The nature of this assay: qHTS Assay for Lipid Storage Modulators in Drosophila S3 Cells.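 On cell number change: cells counted by Cell Tracker Red CMTPX staining in the red channel.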 Particulars: BODIPY lipid droplet fluorescence, 18-24 h, cells fed with added oleic acid; cell number change: measured here: cell count max response; series mostly up to 46.1 µM. An outline of the steps: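 Drosophila S3 cells loaded with oleic acid (400 uM, as added) and compounds at several concentrations; lipid droplets imaged by 488-nm laser-scanning cytometry, 500–530 nm intensity and object ratio to cell channel. Percent activity normalized to 20 uM Triacsin C.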
As for `Cc1[nH]n(-c2ccc(Cl)cc2)c(=O)c1N=Nc1cccnc1`, the Potency entry was “inactive” and the cell number change is 8.32%.
Turning to `Cc1cc2c(cc(C(=O)OC(C(=O)NC3CCCCC3)C(C)C)n2C)o1` (stereo unspecified), the Potency was 1.46 µM (active) and the cell number change was -21.3%.
Taken in the same sequence, the figures for `C=CCOc1cccc(C2C(C(=O)c3ccco3)=C(O)C(=O)N2Cc2cccnc2)c1` (stereo unspecified) were “inactive” and 4.96%.
On to `O=C(c1ccc(Cl)c(F)c1F)N1CCCC1`, for which the Potency result is “inactive”.
Consider `COc1cccc(Oc2cc(Cl)nc(N)n2)c1`, for which the Potency result was “inactive” and the cell number change was -10.3%.
For `COC(=O)[C@@H](NC(=O)Nc1cccc(OC)c1)C(C)C`, in that order: “inactive” and -18%.
For `COc1ccccc1/C=c1\sc2nc(-c3ccccc3OC)nn2c1=O`, in that order: “inactive” and -6.9%.
For `CC(=O)c1ccc(NC(=O)c2ccc(CSc3ccccc3)o2)cc1`, in that order: “inactive” and 3.7%.
As to `CCOc1ccc(-n2c(SCC(=O)NCc3ccco3)nnc2-c2c[nH]c3ccccc23)cc1`, the Potency entry is “inactive”.
For `O=C(COC(=O)Cn1cnc2ccccc21)NCCc1ccc(Cl)cc1`, the Potency was 8.2 µM (active) and the cell number change was 22.6%.
For `Cc1cc(NC(=O)COc2ccc3oc4ccccc4c3c2)no1`, in that order: “inactive” and -12.8%.
In the case of `CC(=O)NCCC(=O)Nc1nc(-c2ccccc2Cl)cs1`, the Potency result was “inactive”.
